LMP1 NFkB inh = inhibitors of Epstein-Barr LMP1-induced NF-kappaB reporter; LMP1-induced NF-kappaB luciferase reporter cells, luminescence; inhibition, % at 12.5 µM; 350,000 compounds, 0.69% hits; AID 504558; in the data active = inhibition above about 41%;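 also: 0% = neutral control wells and 100% = reference inhibitor control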
MITF TRPM1 HTS = MITF TRPM1 promoter activation in melanoma cells; activation, % at 12.5 µM; 300,000 compounds, 0.75% hits; SK-MEL-5 TRPM1-promoter luciferase, 24 h; % of positive control, neutral wells = 0; AID 588334;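 active = mean activation of at least 80% with every replicate also reaching 80%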;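 also: 0% = neutral control wells and 100% = parthenolide positive control wells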
TWEAK-Fn14 inh = TWEAK-Fn14 signaling inhibition | TWEAK-stimulated Fn14 reporter cells, luciferase luminescence, 8 h | inhibition, % at 10 µM | 360,000 compounds, 2% hits | AID 1159606; in the data active = inhibition above about 50%
LGR2 inh = blocks bursicon-induced cAMP signaling via Drosophila LGR2 | HEK293 LGR2, CRE-luciferase, bursicon-stimulated, 4 h | inhibition, % at 9.99 µM | 380,000 compounds, 0.35% hits | AID 720647;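 active = drop in luminescence signal, shown as inhibition above about 50% in the replicate tests, limit read from the data, passing the limit was not always enough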;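 also: agonist challenge used bursicon conditioned medium at about half maximal strength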
TROY signal inh = inhibitors of TROY-dependent NF-kB signaling | Q293 LMP1-TROYcd NF-kB luciferase reporter, 4 h | inhibition, % at 10 µM | 360,000 compounds, 0.98% hits;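 active = compounds whose plate-normalised and pattern-corrected inhibition of the luciferase reporter signal at the single screening dose is 50% or more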
TRPM1 prom inh = inhibitors of MITF-driven TRPM1 promoter in melanoma cells; SK-MEL-5 TRPM1 promoter luciferase, 24 h; inhibition, % at 12.5 µM; 330,000 compounds, 0.83% hits;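 active = mean inhibition across replicates of 60% or more, whatever share of single replicates reaches that level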
An asterisk follows results filed as active. This is a sample that favours compounds with a hit; in the whole collection about 3% have one here.

`C/C=C/c1ccc([C@H]2[C@H](CO)N(C(C)=O)C23CN(C(=O)c2ccncc2)C3)cc1` gave LGR2 inh -2.2.
`c1ccc(CCNc2ccnc3cc4ccccc4cc23)cc1` gave LMP1 NFkB inh -59.5, MITF TRPM1 HTS -101.3, TWEAK-Fn14 inh -16.4, LGR2 inh 107.1*, TROY signal inh 11.7 and TRPM1 prom inh 102.6*.
For N#CC1=C(N)OC2=C(C(=O)CCC2)C12C(=O)N1CCCc3cccc2c31 (stereo not given) the results were LMP1 NFkB inh 84.2*, MITF TRPM1 HTS -10.3, TWEAK-Fn14 inh -1.3, TROY signal inh -0.9 and TRPM1 prom inh 12.3.
`COc1ccc(/C=C/C(=O)Nc2ccccc2C(=O)O)cc1` gave LMP1 NFkB inh 30.1, MITF TRPM1 HTS 2.9, TWEAK-Fn14 inh 86.8*, LGR2 inh 58.9*, TROY signal inh 53.5* and TRPM1 prom inh -4.8.
C/C(=N\NC(=O)c1ccc(F)cc1)c1ccccn1 was read as LMP1 NFkB inh 4.9, MITF TRPM1 HTS -39.6, TWEAK-Fn14 inh -14.1, LGR2 inh -45.2, TROY signal inh -70.9 and TRPM1 prom inh 44.0.
Screening C[C@@H]1CN([C@@H](C)CO)C(=O)c2cc(NC(=O)Cn3cnnn3)ccc2O[C@@H]1CN(C)S(C)(=O)=O returned LGR2 inh 17.8.
For CSc1cnc2c(=O)n(C)c(=O)[nH]c2n1 the results were LMP1 NFkB inh 6.4, MITF TRPM1 HTS -19.2, TWEAK-Fn14 inh 21.0, LGR2 inh -2.7, TROY signal inh -7.4 and TRPM1 prom inh 18.6.
Screening COC(=O)[C@@H]1[C@@H](CO)[C@@H]2Cn3c(ccc(-c4ccncc4)c3=O)[C@@H]2N1CC1CCCC1 returned LGR2 inh 4.2.
Screening O=C(CNC(=O)c1ccccc1F)c1ccccc1 returned LMP1 NFkB inh 5.2, TWEAK-Fn14 inh 62.3*, LGR2 inh 35.8, TROY signal inh -12.5 and TRPM1 prom inh -14.5.
`N#CC(C#N)=C1C=CC=CN1/C(=C\c1ccco1)C(=O)c1ccc(Cl)cc1` gave LMP1 NFkB inh -29.7, MITF TRPM1 HTS -89.2, TWEAK-Fn14 inh 97.3*, LGR2 inh 105.2*, TROY signal inh 85.5* and TRPM1 prom inh 89.8*.
O=C(C1CCN(S(=O)(=O)N2CCCCC2)CC1)N1CCCCC1 was read as LMP1 NFkB inh 55.7*, MITF TRPM1 HTS -1.0, TWEAK-Fn14 inh 6.4, LGR2 inh -12.4, TROY signal inh -6.3 and TRPM1 prom inh -1.3.
For Cc1ccccc1C(=O)NC1CCN(C(=O)NC2CCCCC2)CC1 the results were LMP1 NFkB inh 7.3, MITF TRPM1 HTS 5.7, TWEAK-Fn14 inh 53.2*, LGR2 inh 8.7, TROY signal inh 3.3 and TRPM1 prom inh -6.3.
For CC=Cc1ccc2n(c1=O)C[C@H]1[C@H](CO)[C@@H](C(=O)NCC)[C@@H]2N1Cc1cccc(Cl)c1 (mixture of isomers) the results were LGR2 inh 1.8.
Screening CN(C)c1ccc(C#Cc2ccc3cc(CCCO)oc(=O)c3c2)cc1 returned LMP1 NFkB inh -19.2, MITF TRPM1 HTS 93.3*, TWEAK-Fn14 inh 3.1, LGR2 inh -130.7, TROY signal inh -32.7 and TRPM1 prom inh -90.5.
CC1=CN2C(=N)/C(=C/c3cn(CCCOc4ccccc4C)c4ccccc34)C(=O)N=C2S1 was read as LMP1 NFkB inh -18.8, MITF TRPM1 HTS 10.8, TWEAK-Fn14 inh 0.3, LGR2 inh -62.1, TROY signal inh -1.2 and TRPM1 prom inh -12.8.
For O=C(c1cccc(F)c1)N1CC(=O)N2[C@H](C1)[C@@H](c1ccc(-c3cccnc3)cc1)[C@@H]2CO the results were LGR2 inh 11.9.
Screening CN(C)C(=O)C[C@H]1CC[C@H]2[C@@H](COc3ccc(NC(=O)c4ccc(F)c(F)c4)cc3C(=O)N2C)O1 returned LGR2 inh -5.7.
COc1ccc(/C=C/C(=O)c2cc(F)ccc2OC(=O)c2ccccc2OC)cc1OC was read as LMP1 NFkB inh -7.2, MITF TRPM1 HTS -49.7, TWEAK-Fn14 inh 76.6*, LGR2 inh inconclusive, TROY signal inh 54.9* and TRPM1 prom inh 44.8.
O=C(CCCOc1ccc(Cl)cc1Cl)NCCc1ccccn1 was read as LMP1 NFkB inh 29.1, MITF TRPM1 HTS 0.2, TWEAK-Fn14 inh 30.6, LGR2 inh 6.0, TROY signal inh 69.4* and TRPM1 prom inh 1.3.
